Glioma ERSR ind: inducers of ER stress response in human glioma cells | U87-MG GRP78 promoter luciferase reporter, 16 h | Potency, µM, hits mostly activators | hit rate 0.02% among 420,000; note: series mostly up to about 76 µM; nearly all actives have a fitted effect of over 35% in size
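ERSR induction read as luciferase luminescence (Bright-Glo, 10 min at room temperature) in stably transfected human U87-MG glioma cells exposed to compounds for 16 h, using GRP78 as sensor.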
ALOX12 inh: inhibitors of human 12S-lipoxygenase ALOX12. AID 1671190. Potency, µM (titrated, usually from 108 µM), usual class: inhibitors. hit rate 1.1% among 580,000. purified 12hLO, xylenol orange hydroperoxide absorbance
Target sequence (P18054 whole entry, looked up): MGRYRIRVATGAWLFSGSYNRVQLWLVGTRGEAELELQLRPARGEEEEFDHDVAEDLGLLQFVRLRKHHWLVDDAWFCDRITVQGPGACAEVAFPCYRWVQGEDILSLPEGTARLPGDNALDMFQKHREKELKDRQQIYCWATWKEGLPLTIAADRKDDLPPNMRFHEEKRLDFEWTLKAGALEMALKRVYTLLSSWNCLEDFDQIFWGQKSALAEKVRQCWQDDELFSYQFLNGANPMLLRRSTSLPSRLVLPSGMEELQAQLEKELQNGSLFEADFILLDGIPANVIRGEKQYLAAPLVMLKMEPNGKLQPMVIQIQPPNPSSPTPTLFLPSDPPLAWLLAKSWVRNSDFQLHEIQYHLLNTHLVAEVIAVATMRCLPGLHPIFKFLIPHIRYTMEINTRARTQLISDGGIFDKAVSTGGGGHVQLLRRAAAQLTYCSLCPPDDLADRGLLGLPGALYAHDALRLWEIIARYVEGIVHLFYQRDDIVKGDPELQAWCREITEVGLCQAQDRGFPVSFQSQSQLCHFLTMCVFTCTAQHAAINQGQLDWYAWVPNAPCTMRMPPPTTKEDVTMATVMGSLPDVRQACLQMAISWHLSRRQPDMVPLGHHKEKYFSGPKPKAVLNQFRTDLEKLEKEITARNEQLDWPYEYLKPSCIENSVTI
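Purified human 12hLO at 150 nM in 25 mM Hepes, 0.01% Triton X-100, pH 7.0, preincubated 15 min at room temperature with compound. Reaction started with 40 uM arachidonic acid, 30 min at room temperature. Hydroperoxide measured by Fe-xylenol orange, 573/405 nm absorbance ratio.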
VDR inhibitor: vitamin D3 receptor (human) inhibition; P11473; VDR-SRC2-3 peptide fluorescence polarization, 2 h; Potency, µM, actives largely listed as inhibitors; hit rate 0.93% among 400,000
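Inhibition of the VDR/SRC2-3 peptide interaction is quantified by fluorescence polarization. Compounds (23 nl, pintool) incubate with the reagents for 2 hours at ambient room temperature.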
Sfp PPTase inh: blocks B. subtilis Sfp PPTase activity | Q9F4F7 | Biochemical Sfp PPTase activity, qHTS | Potency, µM, usual class: inhibitors | hit rate 3.5% among 310,000 | AID 1490;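 note: the enzyme is Sfp with the accession as filed and its product quenches rhodamine fluorescence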
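Fluorescence-quenching assay: 15 nM Sfp-PPTase preincubated 15 min at room temperature with compound, then 5 uM rhodamine-CoA and 12.5 uM BHQ-2-labelled YbbR peptide added. Fluorescence (ex 525/em 598 nm) read at start and after 30 min; difference gives rate.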
G9a inh: blocks human histone lysine methyltransferase G9a. Q96KQ7. G9a H3K9 monomethylation, AlphaScreen, 2 h. Potency, µM (highest dose often 102 µM), usual class: inhibitors. hit rate 8.8% among 350,000. AID 504332; note: nearly all actives have a fitted effect of over 75% in size
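Using a bead-based AlphaScreen, monomethylated H3K9 product from 2 h room-temperature reactions (G9a 20 nM, peptide 500 nM, SAM 20 uM) was detected with 0.5 ug/mL rabbit anti-H3K9me1 antibody.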
Sfp PPTase conf: Sfp phosphopantetheinyl transferase inhibition, confirmation. shares compounds with Sfp PPTase inh. Sfp PPTase enzymatic assay, qHTS titration. Potency, µM (titrated, usually from 114 µM), most hits filed as inhibitors. hit rate 79% among 380. AID 2701
Sfp gel assay: Inhibits Bacillus subtilis Sfp phosphopantetheinyl transferase. shares compounds with Sfp PPTase inh. purified Sfp, gel-based phosphopantetheinylation read-out. Potency, µM, usual class: inhibitors. hit rate 20% among 210. AID 2707;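 active = potency below 100 µM; inconclusive = dose-dependent response but potency above 100 µM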;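 note: potency is an IC50 for inhibitors of Sfp transfer activity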
Hits are given with their value; ! = repeats disagree; [ ] = remark or other dose. Only a selection was taken, and hits are over-represented in it overall. Unless noted, calls come from the whole dose curve; as a rule, active = well fitted curve in the direction sought with a large enough effect; inconclusive = small, poorly fitted or top-dose-only effect, or another doubt; inactive = no such curve, though single readings can be large; an effect the other way counts as inactive or inconclusive.

For CNC(=O)c1c(N)sc2c1CCCCC2 the results were Sfp PPTase inh 20µM, G9a inh 10µM and Sfp PPTase conf 21µM.
O=[N+]([O-])c1ccc(Cl)c(S(=O)(=O)NC2=NCCC2)c1 was read as Glioma ERSR ind inactive, ALOX12 inh inactive, VDR inhibitor inactive and G9a inh inactive.
Screening Cc1ccc(C(=O)Nc2ccccc2)cc1S(=O)(=O)Nc1ccc(Br)cc1 returned Glioma ERSR ind inactive, ALOX12 inh inconclusive, VDR inhibitor inactive and G9a inh inactive.
Screening CNC(=O)NC(=O)CCN(Cc1ccc(C#N)cc1)C(C)C returned ALOX12 inh inactive.
Screening C=C1CCC[C@]2(C)C[C@H]3OC(=O)C(CNC(C)CCCC(C)C)[C@H]3CC12 (stereo partly drawn) returned Glioma ERSR ind inactive, ALOX12 inh inconclusive, VDR inhibitor inactive, Sfp PPTase inh inactive and G9a inh inactive.
`Cc1ccc(-c2nnc(-c3ccc(Br)cc3)o2)o1` gave Glioma ERSR ind inactive, ALOX12 inh inactive, VDR inhibitor inactive, Sfp PPTase inh inactive and G9a inh inactive[12.7 µM].
O=C(CCN1CCCCC1)Nc1cccc(Br)c1 was read as Glioma ERSR ind inactive, ALOX12 inh inconclusive, VDR inhibitor inactive and Sfp PPTase inh inactive.
For COc1cc(C(=O)Nc2oc3c(C)cccc3c(=O)c2-c2ccccc2)cc(OC)c1OC the results were ALOX12 inh inactive.
For O=S(=O)(NCC1(c2ccccc2)CCC1)c1cccc(F)c1 the results were ALOX12 inh inactive.
`CC(C)N(C(=O)Nc1ccc2nsnc2c1)C(C)C` gave Glioma ERSR ind inactive, ALOX12 inh inconclusive, VDR inhibitor 14µM, Sfp PPTase inh 4.5µM, Sfp PPTase conf 24µM and Sfp gel assay inactive.
For Cc1ccc(C(=O)NC(=S)Nc2ccc(-c3ccc(CO)o3)cc2)cc1 the results were Glioma ERSR ind inactive, ALOX12 inh inconclusive, VDR inhibitor inactive, Sfp PPTase inh 7.1µM, G9a inh inconclusive and Sfp PPTase conf 8.3µM.
Screening Cc1ccc(C(=O)c2ccc(-c3ccccc3)cc2)cc1 returned ALOX12 inh inactive.
CC(=O)c1cccc(S(=O)(=O)N2CCCC(c3nc(-c4ccc(C)o4)no3)C2)c1 (stereo not drawn) was read as Glioma ERSR ind inactive, ALOX12 inh inconclusive, VDR inhibitor inactive, Sfp PPTase inh 56µM, G9a inh 4µM and Sfp PPTase conf 24µM.
For Cc1nnc(NC(=O)C2(c3ccc(F)cc3)CCC2)s1 the results were ALOX12 inh inactive.
Screening Cc1ccc2c(c1)C(N1CCCC1=O)CC(c1ccco1)N2 (stereo not drawn) returned Glioma ERSR ind inactive, ALOX12 inh inconclusive, VDR inhibitor inactive, Sfp PPTase inh 40µM, G9a inh 10µM, Sfp PPTase conf 26µM and Sfp gel assay inactive.
For CCc1c(C)nc2cc(-c3ccc(OC)c(OC)c3)nn2c1N1CCCC1 the results were Glioma ERSR ind inactive, ALOX12 inh inactive, VDR inhibitor inactive, Sfp PPTase inh 6.3µM, G9a inh inactive and Sfp PPTase conf inconclusive.
For N#C/C(=C/c1ccc(N2CCCCCC2)o1)c1cccc(F)c1 the results were Glioma ERSR ind inconclusive, ALOX12 inh inconclusive, VDR inhibitor 45µM, Sfp PPTase inh 0.56µM, G9a inh inconclusive, Sfp PPTase conf 21µM and Sfp gel assay inconclusive.
For CC1=C(C(N)=O)C(c2ccccc2Br)n2ncnc2N1 (stereo not drawn) the results were Glioma ERSR ind inactive, ALOX12 inh inactive, VDR inhibitor inactive and G9a inh inactive.
Screening O=C(NCc1ccc2c(c1)OCO2)c1ccc(Br)cc1 returned Glioma ERSR ind inactive, ALOX12 inh inactive, VDR inhibitor inactive and Sfp PPTase inh inactive.
`O=C(COC(=O)/C=C/c1ccco1)NCc1ccccc1Cl` gave Glioma ERSR ind inactive, ALOX12 inh inactive, VDR inhibitor inactive, Sfp PPTase inh 7.9µM, G9a inh 45µM, Sfp PPTase conf 37µM and Sfp gel assay inactive.
For COc1cccc(NC(=O)CSC2=C(C#N)C(c3ccco3)C3=C(CCCC3=O)N2)c1 (stereo not drawn) the results were Glioma ERSR ind inactive, ALOX12 inh inactive, VDR inhibitor inactive, Sfp PPTase inh 7.9µM, G9a inh inconclusive, Sfp PPTase conf 47µM and Sfp gel assay inactive.
`CCN(Cc1cccc(F)c1)C(=O)Cn1nnn(-c2cccs2)c1=O` gave ALOX12 inh inactive.
Screening CCOc1ccc(NC(=S)Nc2ccc(OCC)cc2)cc1 returned Glioma ERSR ind inactive, ALOX12 inh inconclusive, VDR inhibitor inconclusive, Sfp PPTase inh inactive and G9a inh inactive[12.7 µM].
c1cn2cc(CSC3CCCCC3)nc2s1 was read as Glioma ERSR ind inactive, ALOX12 inh inactive, VDR inhibitor inactive, Sfp PPTase inh 3.2µM, G9a inh inconclusive, Sfp PPTase conf inactive and Sfp gel assay inactive.
`NCCc1c(-c2ccccc2)n(-c2ccccc2)c2ccccc12` gave Glioma ERSR ind inactive, ALOX12 inh inconclusive, VDR inhibitor inactive, Sfp PPTase inh 16µM, G9a inh 45µM, Sfp PPTase conf 42µM and Sfp gel assay inactive.
Cc1ccc(O)c(CP(=O)(c2ccccc2)c2ccccc2)c1 was read as Glioma ERSR ind inactive, ALOX12 inh inactive, VDR inhibitor inactive, Sfp PPTase inh inactive and G9a inh inactive.
Screening Fc1ccc(-c2nc(-c3ccc(Br)o3)no2)cc1 returned ALOX12 inh inactive.
For CCOc1ccc(OCC)c(NC(=O)CN2CCN(c3cc(C)ccc3C)CC2)c1 the results were Glioma ERSR ind inactive, ALOX12 inh inconclusive, VDR inhibitor inactive, Sfp PPTase inh 5.6µM, G9a inh inconclusive, Sfp PPTase conf inactive and Sfp gel assay inactive.
For CN(C)c1ccc(C(=S)N2CCN(Cc3ccccc3)CC2)cc1 the results were Glioma ERSR ind inactive, ALOX12 inh inactive, VDR inhibitor 50µM, Sfp PPTase inh 2.2µM, G9a inh 8.9µM and Sfp PPTase conf 12µM.
For CC(C)(C)Cc1nnc(NC(=O)CSc2ccccc2)s1 the results were Glioma ERSR ind inactive, ALOX12 inh 18µM, VDR inhibitor 28µM, Sfp PPTase inh 14µM, G9a inh 4.5µM and Sfp PPTase conf 7.4µM.
`Cc1cc2ccccc2n1CCNC(=O)c1ccc(Br)o1` gave Glioma ERSR ind inactive, ALOX12 inh inconclusive, VDR inhibitor 79µM, Sfp PPTase inh 13µM, G9a inh 35µM and Sfp PPTase conf 24µM.
Screening C/C=C/c1ccc(OCCCCn2cncn2)c(OC)c1 returned Glioma ERSR ind inactive, ALOX12 inh inconclusive, VDR inhibitor inactive, Sfp PPTase inh 1.1µM, G9a inh inconclusive, Sfp PPTase conf inactive and Sfp gel assay inactive.
Cc1ccc(N2CN=c3s/c(=C\c4cccnc4)c(=O)n3C2)cc1 was read as Glioma ERSR ind inactive, ALOX12 inh inactive, VDR inhibitor inactive, Sfp PPTase inh inactive and G9a inh inactive.
